# Screens deposited in PubChem BioAssay by National Center for Advancing Translational Sciences (NCATS).
# JMJD2A Tudor = blocks the human JMJD2A Tudor domain; Potency, µM (doses to about 114 µM), actives largely listed as inhibitors; O75164; AlphaScreen JMJD2A-Tudor / H3K4me3 peptide binding; 4.4% of 390,000 active; AID 504339; note: nearly all actives have a fitted effect of over 50% in size
# HP1b binding inh = inhibitors of HP1-beta chromodomain binding to methylated histone tails | AID 540317 | Potency, µM (highest dose often 114 µM), actives largely listed as inhibitors | 0.56% of 390,000 active | AlphaScreen HP1-beta / biotin-H3K9me3 peptide binding; note: nearly all actives have a fitted effect of over 70% in size
#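 AlphaScreen: HP1-beta (50 nM) preformed 30 min with biotin-H3(1-18)K9me3 peptide (50 nM) in PBS pH 7.4, 0.01% Tween-20. Compound added for 30 min at RT, then streptavidin donor/nickel chelate acceptor beads (10 ug/mL) for 30 min.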
# PLK1 PBD block = blocks phosphopeptide binding to human PLK1 polo-box domain | P53350 | Plk1 PBD binding of FITC phosphopeptide, fluorescence polarization | Potency, µM, most hits filed as inhibitors | 2.8% of 360,000 active; note: series mostly up to about 57 µM; nearly all actives have a fitted effect of over 65% in size
# G9a block = blocks human histone lysine methyltransferase G9a; Q96KQ7; G9a H3K9 monomethylation, AlphaScreen, 2 h; Potency, µM (highest dose often 102 µM), hits mostly inhibitors; 8.8% of 350,000 active; AID 504332; note: nearly all actives have a fitted effect of over 75% in size
#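 Quantitative HTS format: methyltransferase activity on a biotin-tagged H3K9 peptide is measured by AlphaScreen, using a rabbit anti-monomethyl-H3K9 antibody with streptavidin donor and anti-IgG acceptor beads. Final levels are 20 nM enzyme, 500 nM peptide, 20 uM SAM; 2 h RT.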
# PI5P4Ka inh = PI5P4K alpha (human) kinase inhibition. AID 652105. max response, %. 1.2% of 330,000 active. PI5P4Kalpha enzyme, ADP-Glo luminescence, 60 min; active compounds read low. P48426; active = max response of -50% or lower; inconclusive = between -30% and -50%; inactive = -30% or higher; note: value at the top dose of about 77 µM
#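 Enzyme plus substrate dispensed, test compounds pinned in, then ATP (5 microM final) added. After 60 min at RT, ADP-Glo reagent 1 for 45 min and reagent 2 for 30 min preceded luminescence imaging.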
# BAZ2B block = blocks human BAZ2B; Q9UIF8; AlphaScreen BAZ2B-H3K14Ac peptide displacement; Potency, µM (series often up to 114 µM), actives largely listed as inhibitors; 4.4% of 360,000 active; AID 504333; note: nearly all actives have a fitted effect of over 60% in size
#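 BAZ2B 50 nM plus b-H3(5-23)K14Ac 50 nM, PBS pH 7.4/0.01% Tween-20, 30 min RT; compound added (max 110 uM), 30 min RT; streptavidin donor/Ni-chelate acceptor beads 10 ug/mL final, 20 min dark; AlphaScreen read.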
# Hits are given with their value; i = inactive; ? = inconclusive; nt = not tested or not shown; ! = not confirmed by another sample; [ ] = another dose, or the depositor's remark. In the library only some 12% were active in any assay of this set; here they are far more common. Unless noted, calls come from the whole dose curve; as a rule, active = well fitted curve in the direction sought with a large enough effect; inconclusive = small, poorly fitted or top-dose-only effect, or another doubt; inactive = no such curve, though single readings can be large; an effect the other way counts as inactive or inconclusive.
SMILES,JMJD2A Tudor,HP1b binding inh,PLK1 PBD block,G9a block,PI5P4Ka inh,BAZ2B block
CCOC(=O)c1c(-c2ccc(OC)cc2)csc1NC(=O)CCN1C(=O)c2ccccc2C1=O,i,i,10.6µM,?,nt,i
CN(C)S(=O)(=O)c1cc(NC(=O)CNCCN2CCOCC2)ccc1Cl,28µM,i,i,10µM,i,50µM
COc1cc(C(c2c(C)[nH][nH]c2=O)c2c(C)[nH][nH]c2=O)cc(Cl)c1O,i,i,i,45µM,i,?
O=C(Oc1ccc(C(=S)N2CCOCC2)cc1Cl)c1ccccc1F,i,i,?,i[0.501 µM],i,i
O=[N+]([O-])c1ccc(S(=O)(=O)c2cccc(C(F)(F)F)c2)nc1,i,i,2.7µM,nt,i,nt
Cc1cccc(NC(=O)CSCC(=O)Nc2cccc(S(=O)(=O)N3CCCCCC3)c2)c1,i,i,i,35µM,i,i
CC1=C(C(=O)O)N2C(=O)[C@@H](NC(=O)[C@H](N)c3ccc(O)cc3)[C@H]2SC1,i,i,i,nt,i,nt
Cc1ccccc1CC(=O)Nc1ccc(C(=O)N2CCCC2)cc1,i,i,i,?,i,i
CCc1ccc(N(C(C)=O)c2nc(CCl)cs2)cc1,i,i,i,17.8µM,i,i
O=C(NCc1ccco1)c1csc2c1CCCCC2,i,i,i,i[12.7 µM],nt,i
Cc1ccccc1NC(=O)CSc1c(C(C)C)cnc2c1c(=O)n(C)c(=O)n2C,i,i,nt,i,nt,i
CCc1c(C)c2cc(Cl)c(O)c(CN(C)C)c2oc1=O,?,i,i,i[12.7 µM],nt,i
COc1cc(OC)cc(C(=O)Nc2ccc(S(=O)(=O)Nc3cnc4ccccc4n3)cc2)c1,i,i,i,nt,i,nt
CCN1CCN(c2ccc(S(=O)(=O)N3CCCCC3)cc2NC(=O)/C=C/c2ccc(OC)c(OC)c2)CC1,i,i,i,22.4µM,i,?
Cc1cc(NC(=S)Nc2cccc3ccccc23)n[nH]1,i,i,i,1.1µM,i,i
CC(C)CCC(CCNCc1ccccn1)c1ccc(Cl)cc1 (stereo not drawn),79.4µM,?,i,i,i,?
COc1cc2c(cc1OC)CN(c1nc(CN3CCOCC3)nc3sc4c(c13)CCC(C)C4)CC2 (stereo not drawn),25µM,?,i,14µM,i,32µM
COc1cc(/C=N/NC(=O)CSc2n[nH]c(=O)[nH]c2=O)cc(OC)c1O,i,i,i,35.5µM,?,i
O=C(NCc1ccc(Cl)cc1)C1CCC(=O)N(C2CCCCCC2)C1 (stereo not drawn),i,i,i,nt,i,i
Cc1ccc(NC(=O)CSCc2cc(=O)c3ccccc3[nH]2)c(C)c1,i,i,nt,i,nt,i
CC1CCCCC1NC(=O)CNC(=O)c1cccs1 (stereo not drawn),i,i,i,14.1µM,i,i
COc1ccc(/C(O)=C2/C(=O)C(=O)N(CCCN3CCOCC3)C2c2ccc(Cl)cc2)cc1 (stereo not drawn),nt,nt,i,nt,i,nt
CCN(CC)S(=O)(=O)c1cccc(-c2nnc(SCc3nnc(-c4cccs4)o3)n2N)c1,i,i,i,50.1µM,i,i
CCC(C)NC(=S)N1CCN(C)CC1 (stereo not drawn),?,?,i,39.8µM,i,i
COCCn1c(SCC(=O)NCC(c2ccccc2)N(C)C)nc2sc3c(c2c1=O)CCC3 (stereo not drawn),i,i,i,nt,i,nt
SMILES,JMJD2A Tudor,HP1b binding inh,PLK1 PBD block,G9a block,PI5P4Ka inh,BAZ2B block
CCOC(=O)CC(=O)Nc1ccc(Br)cc1C(=O)O,56.2µM,i,i,?,i,i
O=C(COc1ccc(F)cc1)N(Cc1cccc(Br)c1)C1CCS(=O)(=O)C1 (stereo not drawn),?,i,23.8µM,i,i,i
CCOC(=O)c1sc(=S)n(-c2ccccc2)c1N(C(C)=O)C(C)=O,i,i,i,i,-75,?
COC(=O)C1=C(C)NC(=O)/C1=C\c1cc(C)n(-c2ccccc2F)c1C,i,i,i,nt,i,44.7µM
CCOC(=O)c1c(C)n(-c2ccc(C)cc2)c2ccc(OCC(O)CNCC3CCCO3)cc12 (stereo not drawn),12.6µM,?,i,15.8µM,i,28.2µM
O=C(Nc1nnc2n1CCS2)c1ccc(F)cc1F,50µM,i,nt,2.2µM,nt,50µM
CCn1nc(C(=O)Nc2nc(-c3ccccn3)cs2)c2ccccc2c1=O,i,i,i,i[12.7 µM],i,i
CCc1ccc(NC(=O)CSc2nc3ccsc3c(=O)n2C(C)CC)cc1 (stereo not drawn),i,i,nt,i,nt,i
CN(C)S(=O)(=O)c1cccc(NC(=S)N/N=C/c2cc(Br)ccc2O)c1,28µM,i,i,nt,-61,18µM
CCOC(=O)CSC1=NC(=O)/C(=C\c2ccc(Cl)cc2)S1,?,i,0.84µM,35µM,?,i
O=C(O)c1cc(Nc2cc(Cl)c3nonc3c2[N+](=O)[O-])ccc1O,i,i,4.7µM,35µM,?,?
CCOC(=O)[C@]12CCC=C1N(Cc1ccco1)C(=O)[C@H](CC(=O)NCC1CCCCC1)C2,nt,nt,i,nt,i,nt
CC(=O)N1CCC2(CCN(Cc3nccs3)CC2)CC1,nt,nt,nt,i[12.7 µM],nt,nt
C/C(=N/Nc1ccc(C(=O)O)cc1)c1ccc(O)c(O)c1O,10µM,i,i,3.55µM,i,i
CCC(=O)N1CCc2cc(Br)cc(S(=O)(=O)CCC(=O)N3CCN(c4cc(C)ccc4C)CC3)c21,i,i,nt,?,nt,?
N#Cc1ccc(NC(=O)CNc2cc(S(=O)(=O)N3CCOCC3)ccc2NCC2CCCO2)cc1 (stereo not drawn),i,i,i,40µM,i,i
O=C(C[C@@H]1C/C=C\C[C@H](Cc2ccc(F)cc2)C(=O)OCCNC1=O)N[C@H](CO)Cc1ccccc1,i,i,i,nt,i,nt
CC(C)CNC(=O)c1cccc(C(=O)NCC(C)C)c1,i,i,i,i[2.33 µM],nt,i
CC(=O)C1CCN(Cc2ccccc2)CC1,i[11.4 µM],i,i,i,i,i
COc1cccc(-c2ccc(NC(=O)C3CCCN(Cc4cnn(C(C)C)c4)C3)cc2)c1 (stereo not drawn),i,i,i,i,i,i
O=[N+]([O-])c1cccc(NC(=S)NCc2ccncc2)c1,i,i,i,35µM,i,i
Cc1cc2c(cc1NS(=O)(=O)c1cccc(C#N)c1)n(C)c(=O)c(=O)n2C,i,i,nt,10µM,nt,i
CNC(=O)COC(=O)/C=C/c1c(C)nn(-c2ccccc2)c1C,i,i,i,50µM,i,i
COc1ccc(OC)c(-c2oc3ccccc3c(=O)c2O)c1,i,i,i,?,i,i
C/C=C/C=C\C(=O)Nc1cccc(C2=NOC3(C2)C[C@H](C(N)=O)N(C(=O)/C=C/C)C3)c1 (stereo partly drawn),79.4µM,?,i,?,?,i
Cc1ccc(N(C(C)C(=O)Nc2ccccc2C(=O)N2CCOCC2)S(C)(=O)=O)cc1C (stereo not drawn),i,i,i,i[12.7 µM],i,i
O=C1NC(=Nc2ccccc2Cl)S/C1=C\c1cccc([N+](=O)[O-])c1O,39.8µM,?,26.7µM,8.91µM,-84.7,11.2µM
COc1cc(CNc2ncnc3c2ncn3[C@H]2CN(CCc3ccccc3)C[C@@H](CO)O2)cc(OC)c1OC,nt,nt,i,nt,i,nt
CCN(CC)S(=O)(=O)c1ccc(-c2cn3cc(Cl)ccc3n2)cc1,?,i,11.9µM,i[12.7 µM],i,i
